FBW7 act: human FBW7 E3 ligase activation, primary screen; normalized activity (activation), % at 26.1 µM; 0.13% of 650,000 active; AID 1259310; AlphaScreen FBW7–phospho-cyclin E peptide binding, activator screen; in the data active = normalized activity above about 1.9%;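 also: purified mutant Fbw7 with reduced substrate affinity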
GPR151 activ: activators of human GPR151. activation, % at 11.2 µM. 1% of 650,000 active. Q8TDV0. PathHunter beta-arrestin GPR151 cells, luminescence; in the data active = activation above about 4.9%
TEAD-YAP inh: TEAD-YAP interaction inhibition | inhibition, % at 9.12 µM | HEK-TIYL cells, TEAD-Gal4/YAP UAS-luciferase luminescence | AID 1259422 | 1.4% of 640,000 active; in the data active = inhibition above about 32%
MITF inh: blocks human microphthalmia-associated transcription factor | 0.91% of 650,000 active | AID 1259374 | O75030 | AlphaScreen MITF homodimerization, bead proximity signal | inhibition, % at 2.6 µM; in the data active = inhibition above about 50%
Target sequence (O75030 whole entry, looked up): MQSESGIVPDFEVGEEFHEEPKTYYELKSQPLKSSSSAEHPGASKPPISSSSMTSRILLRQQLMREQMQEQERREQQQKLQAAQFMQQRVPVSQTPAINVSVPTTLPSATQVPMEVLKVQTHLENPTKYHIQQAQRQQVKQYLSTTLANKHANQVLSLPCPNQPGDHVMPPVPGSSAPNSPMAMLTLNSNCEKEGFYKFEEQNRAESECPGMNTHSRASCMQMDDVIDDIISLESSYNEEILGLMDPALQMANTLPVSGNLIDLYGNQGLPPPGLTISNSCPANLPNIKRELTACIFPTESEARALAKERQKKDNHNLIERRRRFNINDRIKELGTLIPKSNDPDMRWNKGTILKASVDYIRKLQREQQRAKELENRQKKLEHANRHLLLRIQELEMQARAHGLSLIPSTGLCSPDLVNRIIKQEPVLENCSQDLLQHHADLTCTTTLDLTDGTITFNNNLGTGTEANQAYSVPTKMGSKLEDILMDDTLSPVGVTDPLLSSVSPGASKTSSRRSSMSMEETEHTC
GPR151 confirm: confirmation of human GPR151 activators; shares compounds with GPR151 activ; GPR151 PathHunter beta-arrestin cells, luminescence, 90 min; % of EA-reagent control over plate median; activation, % at 11.2 µM; 6,700 tested, under 10 active; AID 1508609;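 active = mean percent activation across replicates above the confirmation screen cutoff of 4.91%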
GPR119 ag: activates human GPR119 in a GPR151 counter-screen | activation, % at 11.2 µM | 0.3% of 6,700 active | shares compounds with GPR151 activ | AID 1508611 | GPR119 PathHunter beta-arrestin cells, luminescence, 90 min; 0 = compound-well median, 100 = enzyme-acceptor control;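 active = mean percent activation in the counterscreen above 29.09%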;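 also: counterscreen on off-target GPR119 to flag nonselective hits from the GPR151 activator screen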
Each line names hits and unclear results; the compound was inactive in the other large screens (follow-up assays come after a bar, where shown); ! = a repeat was not active. Rows were chosen to be rich in hits. Some 3.4% of all compounds tested hit in one or more screens of this group.

CC(C)[C@@H]1NC(=O)[C@@H]2C[C@H](NCc3cn(C)nc3-c3ccccc3)CN2C1=O	GPR151 activ 13 | GPR151 confirm inactive | GPR119 ag inactive
CCOC(=O)C1=C(C)N=c2s/c(=C\c3ccc(C(C)C)cc3)c(=O)n2C1c1ccc(C(C)C)cc1 (stereo unspecified)	none
COc1ccc(CNc2c3c(nc4nncn24)CCC3)cc1	GPR151 activ 7.3 | GPR151 confirm inactive | GPR119 ag inactive
O=C(CCSc1ccccc1)Nn1cnnc1	none
CN(CC(=O)Nc1ccc(Cl)cc1)CC(=O)Nc1ccc(C(N)=O)cc1	GPR151 activ 5.4 | GPR151 confirm inactive | GPR119 ag inactive
Clc1ccc2nc(N3CCN(c4ccccc4Cl)CC3)nc(-c3ccccc3)c2c1	none
COc1ccc(-c2nc3ncnc(Nc4ccc(NC(C)=O)cc4)c3[nH]2)cn1	none
Cc1c(C(=O)NC(=S)Nc2cccc(C(=O)O)c2)cccc1[N+](=O)[O-]	none
CC(C)n1c(SCc2ccccc2)nnc1C1CCCN(CC(N)=O)C1 (stereo unspecified)	none
COc1ccc([N+](=O)[O-])cc1NC(C)C	GPR151 activ 5.0 | GPR151 confirm inactive | GPR119 ag inactive
COc1cccc(C(c2nnnn2C(C)C)N2CCN(c3ccccc3)CC2)c1OC (stereo unspecified)	GPR151 activ 5.4 | GPR151 confirm inactive | GPR119 ag inactive
Cc1ccc(Cl)cc1N1CCN(S(=O)(=O)c2cccc3nonc23)CC1	none
COCCNC(=O)c1cccc(OC2CCN(Cc3cnc(SC)nc3)CC2)c1	GPR151 activ 7.9 | GPR151 confirm inactive | GPR119 ag inactive
Cc1c(C(=O)CSc2ccc(F)cc2F)sc2ncnn12	GPR151 activ 5.9 | GPR151 confirm inactive | GPR119 ag inactive
CCc1nc(-n2nc(C)cc2N)c2c3c(sc2n1)CCCC3	GPR151 activ 6.5 | GPR151 confirm inactive | GPR119 ag inactive
O=[N+]([O-])c1ccc(Sc2nc3ccccc3s2)cc1	none
Cc1ccc(NC(=O)CC(C)(C)C)cc1Cl	GPR151 activ 5.2 | GPR151 confirm inactive | GPR119 ag inactive
O=C(COc1ccc(Cl)cc1Cl)OCc1ccco1	GPR151 activ 6.5 | GPR151 confirm inactive | GPR119 ag inactive
CCOC(=O)c1c(C)n(C)c2c1cc(O)c1ccccc12	GPR151 activ 6.1 | GPR151 confirm inactive | GPR119 ag inactive
CCn1c2ccccc2c2cc(CN3CCCC(O)C3)ccc21 (stereo unspecified)	none
Cc1ccc(/C(O)=C2/C(=O)C(=O)N(CCN3CCOCC3)C2c2ccncc2)cc1 (stereo unspecified)	none
O=C(Nc1ccccc1C(=O)c1ccccc1)c1ccc(Nc2nc(-c3ccccc3)c3cc(Cl)ccc3n2)cc1	GPR151 activ 8.5 | GPR151 confirm inactive | GPR119 ag inactive
O=C(Nc1ccc(S(=O)(=O)N2CCCC2)cc1)C(=O)NC1CCCc2ccccc21 (stereo unspecified)	none
Cc1nnsc1C(=O)N/N=C/c1ccccc1	none
CN(c1ccccc1)S(=O)(=O)c1nnc(NC(=O)c2ccccc2F)s1	GPR151 activ 10 | GPR151 confirm inactive | GPR119 ag inactive
COc1ccccc1NC(=O)c1ccccc1C(F)(F)F	none
Cc1c(Cl)cccc1NC(=O)CN1CCC(NC(=O)C2CCCCC2)CC1	GPR151 activ 8.4 | GPR151 confirm inactive | GPR119 ag inactive
O=[N+]([O-])c1ccc(CN2CCN(Cc3cc(Br)ccc3O)CC2)cc1	GPR151 activ 6.6 | GPR151 confirm inactive | GPR119 ag inactive
CCCC(=O)Nc1ccc(NC(=O)c2cccc(OC)c2)cc1	none
CCC(C)NCCOCCOc1ccc(Cl)cc1Br (stereo unspecified)	none
Cn1c(SCCC(=O)O)nnc1-c1cccc([N+](=O)[O-])c1	none
CC(=O)Nc1ccc(C(=O)CSc2nc(C)cs2)cc1	none
Nc1ccc(NS(=O)(=O)c2ccc3c(c2)OCCCO3)cc1	GPR151 activ 6.5 | GPR151 confirm inactive | GPR119 ag inactive
N#Cc1c(NC(=O)CN2CCN(c3ccccc3F)CC2)sc2c1CCCC2	GPR151 activ 6.6 | GPR151 confirm inactive | GPR119 ag inactive
CC(CCc1ccccc1)NC(=O)Cn1c(CO)nc2ccccc21 (stereo unspecified)	GPR151 activ 6.2 | GPR151 confirm inactive | GPR119 ag inactive
COc1ccc(-n2nc3c(c2NC(=O)c2c(F)cccc2F)CS(=O)(=O)C3)cc1	GPR151 activ 7.1 | GPR151 confirm inactive | GPR119 ag inactive
